Assay outcomes from PubChem.
ELG1 genotox = qHTS screen for small molecules that induce genotoxicity in human embryonic kidney (HEK293T) cells expressing luciferase-tagged ELG1 | Potency, µM (highest dose often 46 µM), for the others: at the highest dose activity change, positive = activation, usual class: activators | 330,000 tested, 1.3% active | HEK293T ELG1-luciferase reporter, luminescence, 16 h | AID 504466, 2011; further: % of control where 0% means no effect; nearly all actives have a fitted effect of over 60% in size
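16 hr compound incubation (37 °C, 5% CO2) of HEK293T cells carrying luciferase-tagged ELG1; luciferase then measured by ONE-Glo luminescence after 30 min at RT.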
SMN2 splice up = qHTS Assay for Enhancers of SMN2 Splice Variant Expression. HEK293 SMN2-luciferase splicing reporter, luminescence, 30-36 h. Potency, µM (doses to about 46.1 µM), inactives show at the top dose activity change, positive = activation, usual class: activators. 210,000 tested, 2.8% active; further: % of control where 0% means no effect; nearly all actives have a fitted effect of over 55% in size
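qHTS luciferase splicing reporter: luminescence rises when SMN2 exon 7 is included in transfected HEK293 cells. Compound exposure lasted 30-36 h at 37C, with 4.5 mM final sodium butyrate as control, followed by a ONE-Glo read.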
FLuc counter = qHTS profiling assay for firefly luciferase inhibitor/activator using purifed enzyme and Km concentrations of substrates (counterscreen for miR-21 project). Luciferin 4-monooxygenase (Photinus pyralis), P08659. 360,000 tested, 6.9% active. purified FLuc, Km substrates, luminescence inhibition. Potency, µM (highest dose often 57.5 µM), for inactives: top-dose activity change, negative = inhibition, actives largely listed as inhibitors;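 further: plate controls were vehicle for no effect and reference inhibitor for full effect; nearly all actives have a fitted effect of over 55% in size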
Target sequence (P08659 whole entry, looked up): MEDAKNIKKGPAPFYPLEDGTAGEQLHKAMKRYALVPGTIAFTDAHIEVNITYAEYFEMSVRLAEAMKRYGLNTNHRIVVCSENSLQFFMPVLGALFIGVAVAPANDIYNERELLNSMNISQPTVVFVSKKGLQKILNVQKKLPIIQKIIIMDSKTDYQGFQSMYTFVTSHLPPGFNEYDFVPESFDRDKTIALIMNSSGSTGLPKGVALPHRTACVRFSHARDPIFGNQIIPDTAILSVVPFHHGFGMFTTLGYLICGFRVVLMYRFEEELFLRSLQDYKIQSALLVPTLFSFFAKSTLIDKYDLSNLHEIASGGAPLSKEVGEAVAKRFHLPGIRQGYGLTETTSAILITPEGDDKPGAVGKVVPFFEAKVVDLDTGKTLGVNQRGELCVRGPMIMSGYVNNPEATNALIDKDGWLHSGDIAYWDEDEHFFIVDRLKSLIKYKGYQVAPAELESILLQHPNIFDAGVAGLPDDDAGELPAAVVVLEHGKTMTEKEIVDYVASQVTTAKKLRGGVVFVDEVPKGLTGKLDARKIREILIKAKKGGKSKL
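Purified P. pyralis luciferase, 10 nM final, with Km-level 10 uM D-luciferin and 10 uM ATP in 50 mM Tris acetate pH 7.5, 10 mM Mg acetate, 0.01% Tween-20, 0.05% BSA; 6-point qHTS titration about 60 µM downward; luminescence read.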
NPC1 prom act = qHTS Assay for NPC1 Promoter Activators. Huh7 NPC1 promoter luciferase reporter, 24 h. Potency, µM (highest dose often 9.22 µM), without a hit: at the top dose activation, usual class: activators. 320,000 tested, 2.4% active. AID 485313, 2010; further: % of control where 0% means no effect; nearly all actives have a fitted effect of over 60% in size
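Stable NPC1-promoter luciferase Huh7 line; cpd (DMSO) 24 h, 37 °C, 5% CO2; Amplite luciferase reagent 10 min RT; luminescence readout. qHTS format.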
KinaseGlo FLuc = Counterscreen for Luciferase (Kinase-Glo TM) Inhibition. Potency, µM (titrated, usually from 38.3 µM), inactives show at the highest dose activity change, negative = inhibition, hits mostly inhibitors. Kinase-Glo luciferase, ATP luminescence, 8 min. 200,000 tested, 0.28% active. AID 1379, 2008. Luciferin 4-monooxygenase (Photuris pensylvanica), Q27757; further: on the % scale 0 is the no-effect control and ±100 the full control effect; nearly all actives have a fitted effect of over 60% in size
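Light output from Kinase-Glo luciferase with luciferin and 10 uM ATP in 50 mM imidazole pH 7.2, KCl, MgCl2, Tween 20, BSA; compound pin-delivered, 8-min ambient incubation, then luminescence read.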
Rab9 prom act = qHTS Assay for Rab9 Promoter Activators. Huh7 Rab9 promoter-luciferase reporter, luminescence, 24 h. Potency, µM (top dose mostly 9.22 µM), inactives show top-dose activation, negative = inhibition, usual class: activators. 320,000 tested, 2.8% active. AID 485297, 2010; further: % of control where 0% means no effect; nearly all actives have a fitted effect of over 60% in size
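Luciferase signal after 10 min detection reagent at ambient indicates Rab9 promoter upregulation; stably transfected Huh7 cells were treated 24 h with compound in DMSO at 37 °C, 5% CO2.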
* hit, by the source's call; ? = inconclusive; . = not tested or not shown; [ ] = another dose, or the depositor's remark. Shown are actives, neighbours in structure and some others; about 7.5% of the full set was active somewhere. The call rests on the fitted dose curve; in most records, active means well fitted curve in the direction sought with a large enough effect; inconclusive means small, poorly fitted or top-dose-only effect, or another doubt; inactive means no such curve, though single readings can be large; an effect the other way counts as inactive or inconclusive. Potency means the concentration at half of the fitted maximal effect.

SMILES	ELG1 genotox	SMN2 splice up	FLuc counter	NPC1 prom act	KinaseGlo FLuc	Rab9 prom act
CN1CCN(C(=O)c2cc(COc3ccccc3)on2)[C@@H](c2ccccc2)C1	13µM*	.	9.5µM*	3.5µM*	.	2µM*
COc1cc(Cl)c(C)cc1Nc1nc2ccccc2c2nnc(C)n12	.	.	-1%	.	.	.
CCOC(=O)c1cnn(-c2ccc(F)cc2)c1N	7%	3%	-16%	7%	-2%	1%
COc1ccc2cc(-c3nc(Cl)c4c5c(sc4n3)CCCC5)c(=O)oc2c1	.	3%	?	.	.	.
CC1=N/C(=C/c2ccc([N+](=O)[O-])cc2)C(=O)N1c1ccc(Cl)cc1Cl	-19%	-51%	-2%	0%	-5%	0%
C=CCN1C(=O)/C(=C\C=C2\N(C)c3ccccc3C2(C)C)SC1=S	-1%	-23%	-3%	-3%	-16%	-3%
Oc1c(Br)cc(/C=N/Nc2nncc3ccccc23)cc1Br	12%	.	9.5µM*	?	.	29%
COc1ccc2nc3c(cc2c1)c(NC(=O)c1cccs1)nn3CC(C)C	-1%	13%	7.6µM*	-3%	-1%	19%
COc1ccc2c(C)c(CCC(=O)NCc3ccc(C)cc3)c(=O)oc2c1	.	13%	1%	.	.	.
Cc1cccc(OCC(=O)N2CCC(c3nc4ccccc4o3)CC2)c1C	.	.	-17%	.	.	.
Cc1ccc(NC(=O)N2CCC(CN3CCC(C)CC3)CC2)cc1F	.	.	2%	.	.	.
CCc1ccc(NC(=O)c2noc3c2CCc2ccccc2-3)cc1	?	22%	11µM*	23%	-3%	?
Cc1ccc(C(=O)COC(=O)c2ccc(Cl)c(N)c2)s1	14%	.	1.3µM*	?	.	3.2µM*
COc1nccnc1NS(=O)(=O)c1ccc(N=Cc2c(C)[nH]n(-c3ccc(C)c(C)c3)c2=O)cc1	12%	-19%	15µM*	3%	10µM*	15%
O=C(O)C=C1CCN(c2ncc(C(F)(F)F)cc2Cl)CC1	8%	14%	19µM*	?	-2%	?
O=C(NCCc1csc(-c2cccnc2)n1)c1ccc(Cl)cc1	-3%	.	9.5µM*	-2%	.	-1%
O=C(Nc1ccccc1)Nc1ccccn1	?	14µM*	12µM*	?	-3%	?
O=C(O)Cn1c(SCc2cccc3ccccc23)nc2ccccc21	0%	4%	17µM*	-6%	2%	-3%
O=C1SC(SCc2ccccc2Cl)=N/C1=C\c1ccc(C(=O)O)cc1	0%	0%	21µM*	-5%	-1%	-4%
COc1ccc(-c2nc3ccccc3s2)cc1O	0.65µM*	-46%	0.15µM*	?	-30%	5%
Clc1ccccc1Cn1nc(-c2ccccc2)nc1-c1ccccc1	1%	-7%[1.84 µM]	-19%	1%	-2%	-2%
COc1ccc(NC(=O)c2cccs2)c([N+](=O)[O-])c1	?	20%	?	?	-6%	4µM*
COc1ccccc1-c1ccc(NC2CCCC2)nn1	?	11µM*	13µM*	26%	-5%	?
COc1c(C)cccc1C(=O)Nc1ccc(N2CCN(S(C)(=O)=O)CC2)cc1	?	?	15µM*	4µM*	2%	3.2µM*
COc1ccc(C(=O)O/N=C(\N)c2ccccn2)c(OC)c1	1.5µM*	.	2.7µM*	0.5µM*	.	0.5µM*
SMILES	ELG1 genotox	SMN2 splice up	FLuc counter	NPC1 prom act	KinaseGlo FLuc	Rab9 prom act
COc1cc(-c2nnc(SCC(=O)Nc3cccc(C#N)c3)o2)cc(OC)c1OC	.	.	1%	.	.	.
CCOc1cccc(/C=C(/C#N)c2nc3ccccc3[nH]2)c1OCC(=O)O	0%	.	?	-5%	.	0%
COc1ccccc1CNS(=O)(=O)c1cc(Br)cc2c1N(C(=O)C1CC1)CC2	.	2%	0%	.	.	.
O=C1C2C3C=CC(C3)C2C(=O)N1c1ccc(-c2nc3ccccc3o2)cc1 (stereo unspecified)	1.8µM*	13µM*	2.7µM*	1.4µM*	-4%	1.4µM*
O=C(NCc1ccc(Cl)cc1)c1csc(-c2cccnc2)n1	-8%	.	0%	5%	.	-6%
Cc1ccc2nc(-c3ccc4c(c3)NC(=O)CO4)cn2c1	?	.	0.85µM*	1.6µM*	.	1.1µM*
C/C(=N\NC(=O)COc1ccccc1F)c1cc2ccccc2o1	?	?	11µM*	?	2%	?
C[C@H](NC(N)=O)C(=O)Nc1ccc(OCc2ccccc2)cc1	14%	16µM*	?	?	0%	3.5µM*
CCN(c1ccc(Cl)cc1)S(=O)(=O)c1nnc(NC(=O)c2ccccc2C)s1	.	.	4%	.	.	.
COc1ccccc1NC(=O)C(=O)c1cn(CC(=O)N2CCOCC2)c2ccccc12	?	.	4.8µM*	?	.	?
CC(=O)Nc1nonc1-c1nnc(SCc2ccccc2C)n1C	.	.	-8%	.	.	.
Cc1nc2c(C(=O)NCc3ccccc3Cl)c[nH]n2c(=O)c1Cc1cccc(Cl)c1	.	0%	?	.	.	.
O=C(N/N=C/c1ccc(F)cc1)c1ccccc1	?	18µM*	12µM*	2.8µM*	-21%	2µM*
O=S(=O)(c1ccc(Nc2ccc(-c3ccc4c(c3)OCCO4)nn2)cc1)N1CCCC1	2%	5%	5.4µM*	17%	0%	20%
Cn1c(SCC(=O)N2CCOCC2)nnc1-c1cccc(NC(=O)c2ccccc2F)c1	2%	10%	1%	-1%	-2%	-1%
CCCCN1C(=O)C(=O)N(CC(=O)N2CCN(c3ccccc3)CC2)C1=O	-3%	.	3%	0%	.	1%
CC(=O)Nc1ccc(Nc2ncnc3c2c(-c2ccccc2)cn3-c2ccc(C)c(Cl)c2)cc1	.	.	2%	.	.	.
COc1cc(C(=O)NCC(c2ccc(N(C)C)cc2)N2CCc3ccccc32)cc(OC)c1OC (stereo unspecified)	.	.	-8%	.	.	.
C(#CC1CCCC1)c1ccc2c(c1)COc1c3ccccc3nn1-2	?	.	3µM*	0.89µM*	.	1µM*
COc1ccc(NC(=O)c2cc(-c3cccs3)on2)cc1	16µM*	.	?	1%	.	-3%
C(=N\Nc1nc(Nc2ccccc2)nc(Nc2ccccc2)n1)/c1cccnc1	-6%	3%	?	3%	-3%	4%
Cc1onc(-c2ccccc2)c1C(=O)NCCSCc1ccco1	-2%	.	.	.	.	.
